Results as given in PubChem BioAssay (EPA / NIEHS).
Results filed as inconclusive are left out. The source made the active and inactive calls. Rule for the calls: active = hit-call score of the fitted dose curve at least 0.9, where 1 is the maximum; inconclusive = response in the unintended direction; inactive = score below 0.9.

The compounds below were run against Oxysterols receptor LXR-alpha (Homo sapiens) (UniProt Q13133) (assay: ATG_LXRa_TRANS: Attagene TRANS-FACTORIAL HepG2 Assay for human Liver X Receptor alpha (LXRa) (AID 2282980)). Conditions: HepG2 Attagene TRANS reporter, LXRa transactivation.
Experimental: ATG_TRANS is a cell-based, multiplexed-readout assay that uses HepG2, a human liver cell line, with measurements taken at 24 hours after chemical dosing in a 24-well plate.ATG_LXRa_TRANS is one of 30 assay component(s) measured or calculated from the ATG_TRANS assay. It is designed to make measurements of mRNA induction, a form of inducible reporter, as detected with fluorescence intensity signals by Reverse transcription polymerase chain reaction (RT-PCR) and Capillary electrophoresis technology.Data from the assay component ATG_LXRa_TRANS was analyzed into 1 assay endpoint. This assay endpoint, ATG_LXRa_TRANS, was analyzed in the positive analysis fitting direction relative to DMSO as the negative control and baseline of activity. Using a type of inducible reporter, measures of mRNA for gain-of-signal activity can be used to understand the reporter gene at the transcription factor-level as they relate to the gene NR1H3. Furthermore, this assay endpoint can be referred to as a primary readout, because this assay has produced multiple assay endpoints where this one serves a reporter gene function. To generalize the intended target to other relatable targets, this assay endpoint is annotated to the nuclear receptor intended target family, where the subfamily is non-steroidal.
Human liver HepG2 cells are transiently transfected with multiple reporter transcription units (MRTUs) in 6-well plates using FuGene 6 reagent (Roche; 3 ml FuGene/1 mg DNA). The MRTU constructs are regulated by a cis-regulating element (promoter). […] A major difference between the CIS and TRANS system is that in CIS activities of endogenous TFs are measured, whereas the TRANS assay evaluates changes in activities of exogenous, chimeric NR-Gal4 proteins. […] At the end of 24 hour incubation, total RNA was isolated using TriZol reagent (Invitrogen). The isolated RNA is then reverse-transcribed using oligo(dT) primer and Mo-MLV reverse transcriptase (Invitrogen) with DNAse I (Ambion) treatment for 30 min. The one-tenth of the produced cDNA was amplified by PCR using Taq DNA polymerase (Invitrogen) and two reporter sequence-specific primers. The PCR products were fluorescently labeled by primer extension with 6-arboxyfluorescein (6-FAM) 5'-labeled reporter sequence-specific primer (2 min at 95 C, 20 s at 68 C and 10 min at 72 C) and these products were digested with 5U of HpaI (New England Biolabs) for 2h at 37 C. The fragments were purified using Qiaquick PCR columns (Qiagen), analyzed on an ABI 3130xL genetic analyzer (Applied Biosystems) with peak positions identified by using a set of X-rhodamine (ROX)-labeled MapMarker1000 molecular weight standards (BioVentures). The raw capillary electrophoresis data was processed using Attagraph software (Attagene).

Sequence of Oxysterols receptor LXR-alpha (Homo sapiens) (Q13133 whole entry, looked up): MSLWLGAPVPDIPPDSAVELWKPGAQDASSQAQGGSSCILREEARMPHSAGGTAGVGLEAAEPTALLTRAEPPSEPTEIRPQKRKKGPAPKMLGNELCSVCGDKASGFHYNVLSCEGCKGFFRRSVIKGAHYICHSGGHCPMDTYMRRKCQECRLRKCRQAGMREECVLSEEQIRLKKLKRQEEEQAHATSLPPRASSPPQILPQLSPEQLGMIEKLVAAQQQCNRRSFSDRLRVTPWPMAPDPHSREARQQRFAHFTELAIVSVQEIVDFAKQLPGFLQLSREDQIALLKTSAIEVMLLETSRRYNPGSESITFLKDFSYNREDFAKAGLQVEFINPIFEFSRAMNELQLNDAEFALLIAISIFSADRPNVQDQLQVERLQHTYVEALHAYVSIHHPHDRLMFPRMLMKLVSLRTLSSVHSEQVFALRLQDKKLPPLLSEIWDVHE

outcome, inactive:
C[C@]12CC[C@@H]3c4ccc(O)cc4CC[C@H]3[C@@H]1C[C@@H](O)[C@@H]2O, CCCCCCCCCCCC[N+](C)(C)Cc1ccccc1, O=CC(F)(F)C(F)(F)C(F)(F)C(F)F, CCCCCCc1ccc(N)cc1, NC(=NCCCCCCN=C(N)/N=C(\N)Nc1ccc(Cl)cc1)/N=C(\N)Nc1ccc(Cl)cc1, C=COC(=O)C(C)(C)CCCCCC, NS(=O)(=O)O, O=c1cc(-c2ccccc2)oc2ccc3ccccc3c12, CC(C)(C)c1ccc(O)c(O)c1, O=C(O)CN(CCCN(CC(=O)O)CC(=O)O)CC(=O)O, O=C1OC(=O)C(F)(F)C1(F)F, COC1=CC(=O)C[C@@H](C)[C@]12Oc1c(Cl)c(OC)cc(OC)c1C2=O, CC[N+](CC)(CC)Cc1ccccc1, C=CC(=O)OCCC(F)(F)C(F)(F)C(F)(F)C(F)(F)C(F)(F)C(F)(F)F, C=CC(=O)OCCC(F)(F)C(F)(F)C(F)(F)C(F)(F)C(F)(F)C(F)(F)C(F)(F)C(F)(F)F, Cc1ccc(C)c(S(=O)(=O)O)c1, Cc1ccccc1OCC(=O)O, OCC1CCC(CO)CC1 (stereo not given), CCCCCCCCCCCC(=O)O, Cc1ccc(S(=O)(=O)O)cc1, O=P(O)(O)CCC(F)(F)C(F)(F)C(F)(F)C(F)(F)C(F)(F)C(F)(F)F, O=C1C=CC(=O)N1c1cccc(N2C(=O)C=CC2=O)c1, NCc1cccc(CN)c1, C=Cc1ccc(O)c(OC)c1, FC1(F)C=CC(F)(F)C1(F)F, O=S(=O)(O)C(F)(F)C(F)(F)C(F)(F)C(F)(F)C(F)(F)C(F)(F)C(F)(F)C(F)(F)C(F)(F)C(F)(F)F, FC(F)(F)C(F)(F)C(F)(F)Br, O=C(Nc1cccc([N+](=O)[O-])c1)c1cc2ccccc2cc1O, Cc1cc(C(C)(C)C)c(O)c(C(C)(C)C)c1, CCCC=O, OCC(CO)(CBr)CBr, O=C(O)C(F)(F)OC(F)(F)C(F)(F)OC(F)(F)C(F)(F)OC(F)(F)C(F)(F)C(F)(F)C(F)(F)F, CCOCCOCC, Cc1ccc(N=Nc2c(O)ccc3ccccc23)c(C)c1, O=C1OC2(c3ccccc31)c1cc(I)c(O)c(I)c1Oc1c2cc(I)c(O)c1I, O=C1c2ccccc2C(=O)c2c(O)c(O)cc(O)c21, COCC1CCC(CO)CC1 (stereo not given), O=C(O)CCC(F)(F)C(F)(F)C(F)(F)C(F)(F)C(F)(F)F, COc1ccccc1NC(=O)c1cc2ccccc2cc1O, O=C(F)C(F)(F)C(F)(F)C(F)(F)C(F)F
